Measurements taken from PubChem BioAssay AID880 (National Center for Advancing Translational Sciences (NCATS), 2007).
About 1,000 (0.43%) of roughly 230,000 compounds were called active. Shown is part of a subset that was picked to be rich in actives. Unmarked numbers belong to inactive results. Calls follow the shape of the dose curve; as a rule, active = well fitted inhibition curve with a large enough effect (not every such curve was filed as active); inactive = no such curve, though single readings can be large or run the other way.
% is scaled to controls: 0 for no effect and ±100 for the full control effect; potency is read from the fitted curve at half-maximal effect.
Also: nearly all actives have a fitted effect of over 30% in size.

These molecules were tested against Guanine nucleotide-binding protein G(i) subunit alpha-1 (Homo sapiens) (UniProt P63096) (assay: qHTS Assay for Inhibitors of RGS12 GoLoco Motif Activity (Red Fluorophore)). Conditions: Gai1:RGS12 GoLoco peptide FP, rhodamine, 10 min; series mostly up to 61.6 µM; activity, negative = inhibition: at the top concentration.
Guanine nucleotide-binding protein G(i) subunit alpha-1 (Homo sapiens), sequence (P63096 whole entry, looked up): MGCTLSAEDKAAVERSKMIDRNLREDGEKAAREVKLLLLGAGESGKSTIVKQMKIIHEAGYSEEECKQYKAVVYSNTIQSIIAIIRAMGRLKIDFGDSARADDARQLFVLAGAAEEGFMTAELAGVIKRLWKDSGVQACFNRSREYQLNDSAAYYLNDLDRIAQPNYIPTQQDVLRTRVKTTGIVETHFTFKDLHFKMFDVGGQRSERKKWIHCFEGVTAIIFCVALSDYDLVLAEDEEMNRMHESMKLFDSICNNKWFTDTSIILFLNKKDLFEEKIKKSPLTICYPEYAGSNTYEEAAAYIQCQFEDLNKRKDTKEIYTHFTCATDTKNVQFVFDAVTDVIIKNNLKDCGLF
From the text: Assay Submitter: Siderovski, David P, University of North Carolina at Chapel Hill
Screening Center PI: Austin, C.P.
Screening Center: NIH Chemical Genomics Center [NCGC]
G-protein-coupled receptors (GPCRs) are major targets for drug discovery. The regulator of G-protein signaling (RGS)-protein family has important roles in GPCR signal transduction. RGS proteins contain a conserved RGS-box, which is often accompanied by other signaling regulatory elements. RGS proteins accelerate the deactivation of G proteins to reduce GPCR signaling; however, some also have an effector function and transmit signals. Combining GPCR agonists with RGS inhibitors should potentiate responses, and could markedly increase the agonist's regional specificity. The diversity of RGS proteins with highly localized and dynamically regulated distributions in brain makes them attractive targets for pharmacotherapy of central nervous system disorders. […] A complex of Gai1 and fluorescently labeled G-alpha-binding peptide (the "GoLoco motif") derived from RGS12 is incubated with library members. Inhibitors of the binding are detected by a decrease in the fluorescence polarization (FP) of the fluorophore. Protein was supplied by Prof. David Siderovski, University of North Carolina at Chapel Hill.
Assay Buffer: 10 mM Tris-HCl, 150 mM NaCl, 0.1 mM GDP (prepared fresh), and 0.05% NP40 at pH 7.5.
15 nM Rhodamine labeled peptide/25 nM protein in columns 1, 2, 5 - 48. Titration of unlabeled peptide control ([H][…][NH2], custom synthesized and HPLC-purified by Tufts University Core Facility) from 20 mM, then 1:2 dilution, 16-point in duplicate, pin-transferred to column 2, rows 1 to 32. Column 1 is neutral.
Rhodamine-labeled peptide (Rhodamine-[…]-NH2) was custom-synthesized and HPLC-purified by Invitrogen (Carlsbad, CA).
Four uL of reagents were dispensed to 1536-well Greiner black solid-bottom plates. Compounds and controls (23 nL) were transferred via Kalypsys PinTool. The plates were incubated for 10 min at room temperature, and then read on ViewLux (Perkin-Elmer) High-throughput CCD imager using BODIPY for the rhodamine-labeled decapeptide probe. During dispense, reagent bottles were kept submerged into 4 deg C water bath and all liquid lines were covered with aluminum foil to minimize probe and protein degradation. All screening operations were performed on a Kalypsys robotic system (Kalypsys, Inc., San Diego, CA) containing one RX-130 and two RX-90 anthropomorphic robotic arms.
In the case of `NCC[Se][Se]CCN`, the Potency is reported as 0.631 µM (active).
With `CC(=O)OC1C2CCC3C1(CC(O)[C@@]1(O)[C@@H](CC(O)C1(C)C)[C@]3(C)O)C[C@@]2(C)O` (stereo not given in full) the Potency was 25.1 µM (active).
In the case of `CN(C)[C@@H]1C(=O)C(C(N)=O)=C(O)[C@@]2(O)C(=O)C3=C(O)c4c(O)cccc4[C@@](C)(O)C3CC12` (stereo not given in full), the “activity, negative = inhibition” value is reported as -6.35%.
For `CNC(C)[C@@H](O)c1ccccc1` (stereo not given in full), the Potency was 7.94 µM (active).
In the case of `CC(C)CC(C)Nc1ccc(Nc2ccccc2)cc1` (stereo not given), the “activity, negative = inhibition” value is reported as 0.206%.
With `ClC(Cl)=C(Cl)C(Cl)=C(Cl)Cl` the “activity, negative = inhibition” value was 5.03%.
With `CO[C@@H]1C[C@@H](C[C@H]2CC[C@H](C)[C@@H]([C@@H](C)C(=O)O)O2)O[C@]2(O[C@](C)([C@H]3CC[C@@](C)(C4OC([C@H]5O[C@@](O)(CO)[C@H](C)C[C@@H]5C)C[C@@H]4C)O3)C[C@H]2C)[C@@H]1C` (stereo not given in full) the “activity, negative = inhibition” value was 2.64%.
With `OC(CNC1CCCCC1)c1ccccc1` (stereo not given) the “activity, negative = inhibition” value was 5.96%.
With `CC(C)(c1ccccc1)c1ccc(O)cc1` the “activity, negative = inhibition” value was -5%.
With `Fc1ccc(C(OCCN2CCN(C/C=C\c3ccccc3)CC2)c2ccc(F)cc2)cc1` the “activity, negative = inhibition” value was 12.7%.
For `Cc1ccc(S(=O)(=O)O[C@H]2CN3CCC2CC3)cc1`, the activity, negative = inhibition was -0.505% [at 14.2 µM].
`CC[C@@](O)(C(=O)O)c1cc2n(c(=O)c1CO)Cc1cc3ccccc3nc1-2` gave an activity, negative = inhibition of -0.459% [at 14.2 µM].
Work on `C[C@H](Br)C(=O)N[C@H](CO)C(=O)O` yielded an activity, negative = inhibition of 5.42% [at 14.2 µM].
For `CC(C)(Cc1c[nH]c2ccc(Cl)cc12)NCCOc1ccccc1OCC1CC1`, the activity, negative = inhibition was “inactive”.
In the case of `CN(C)C1C(=O)C(C(N)=O)=C(O)[C@@]2(O)C(=O)C3=C(O)c4c(O)cccc4[C@@](C)(O)C3C[C@@H]12` (stereo not given in full), the “activity, negative = inhibition” value is reported as 0.74%.
In the case of `CN1[C@@H]2CC[C@H]1CC(OC(=O)c1cc(Cl)cc(Cl)c1)C2` (stereo not given in full), the “activity, negative = inhibition” value is reported as -5.38%.
In the case of `CCCCN1C2CCC1CC(OC(c1ccc(F)cc1)c1ccc(F)cc1)C2` (stereo not given), the “activity, negative = inhibition” value is reported as 8.26%.
`CC(C)(O)/C=C\C(=O)[C@](C)(O)[C@H]1[C@H](O)C[C@]2(C)[C@@H]3CC=C4[C@@H](C=C(O)C(=O)C4(C)C)[C@]3(C)C(=O)C[C@@]12C` showed an activity, negative = inhibition of 6.59% [at 14.2 µM].
With `O=C(O)C1C2CCC(O2)C1C(=O)O` (stereo not given) the “activity, negative = inhibition” value was 10.6%.
`CC(C)CCC1(CCN)C(=O)NC(=O)NC1=O` was tested, and the activity, negative = inhibition was 2.09% [at 14.2 µM].
Work on `CCN(CC)CCn1ncc2c(N)ncnc21` yielded an activity, negative = inhibition of 8.05% [at 14.2 µM].
In the case of `CS(=N)(=O)CC[C@H](N)P(=O)(O)O` (stereo not given in full), the activity, negative = inhibition is reported as 3.42% [at 14.2 µM].
`COc1ccccc1N=Nc1c(O)[nH]c(=S)[nH]c1=O` was tested, and the “activity, negative = inhibition” value was 28.9%.
`C[N+]12CN3CN(CN(C3)C1)C2` was tested, and the Potency was 8.91 µM (active).
For `O=C(O)C(=O)Cc1ccc2c(c1)OCO2`, the activity, negative = inhibition was -7.42% [at 14.2 µM].
In the case of `COc1ccccc1N=C1SCCCN1C`, the Potency is reported as 3.16 µM (active).
With `Cc1cc(-c2ccc(N)c(C)c2)ccc1N` the Potency was 25.1 µM (active).
`C[C@@]12CC[C@H](O)C[C@@H]1CC[C@@H]1[C@@H]2CC[C@@]2(C)[C@@H](C3=CC(=O)OC3)[C@H](O)C[C@]12O` gave an activity, negative = inhibition of 3.75% [at 14.2 µM].
For `CC(=O)c1c(O)c(C)c(O)c(Cc2c(O)c3c(c(C(=O)/C=C\c4ccccc4)c2O)OC(C)(C)C=C3)c1O`, the “activity, negative = inhibition” value was 5.48%.
For `CC(=O)O[C@H]1CC[C@@]2(C)[C@@H](CC[C@H]3[C@H]2CC(=O)[C@]2(C)[C@@H]3C[C@@H](N3CC3)[C@H]2C(C)=O)C1`, the activity, negative = inhibition was 4.86% [at 14.2 µM].
